Among the data in the supplement of paper PMC10849652 are log2 fold change values, retold here.

About 7,900 targets were measured; listed, in parts, are those with a hit and a random draw of the rest. About 0.6% of all pairs of compound and target were hits.

Chain of UniProt Q8N0X7 (Q8N0X7 whole entry, looked up): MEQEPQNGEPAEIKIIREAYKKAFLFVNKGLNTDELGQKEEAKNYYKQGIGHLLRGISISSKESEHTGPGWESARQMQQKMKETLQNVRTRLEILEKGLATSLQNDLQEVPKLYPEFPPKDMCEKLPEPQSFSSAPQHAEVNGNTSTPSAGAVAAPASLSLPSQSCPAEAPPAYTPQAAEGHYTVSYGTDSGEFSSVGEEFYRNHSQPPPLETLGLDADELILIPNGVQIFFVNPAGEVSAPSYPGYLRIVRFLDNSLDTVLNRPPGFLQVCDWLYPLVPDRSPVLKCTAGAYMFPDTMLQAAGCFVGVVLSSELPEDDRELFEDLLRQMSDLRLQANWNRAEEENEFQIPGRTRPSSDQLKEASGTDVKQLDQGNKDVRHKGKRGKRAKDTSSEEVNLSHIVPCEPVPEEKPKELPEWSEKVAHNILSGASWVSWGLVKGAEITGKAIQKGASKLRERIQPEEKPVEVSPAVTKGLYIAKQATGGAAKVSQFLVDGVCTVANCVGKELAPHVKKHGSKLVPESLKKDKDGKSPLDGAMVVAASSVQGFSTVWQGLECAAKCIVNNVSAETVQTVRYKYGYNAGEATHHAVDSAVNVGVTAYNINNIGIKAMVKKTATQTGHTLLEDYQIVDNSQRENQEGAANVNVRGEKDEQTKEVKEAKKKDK
Chain of UniProt Q9BYX2 (Q9BYX2 whole entry, looked up): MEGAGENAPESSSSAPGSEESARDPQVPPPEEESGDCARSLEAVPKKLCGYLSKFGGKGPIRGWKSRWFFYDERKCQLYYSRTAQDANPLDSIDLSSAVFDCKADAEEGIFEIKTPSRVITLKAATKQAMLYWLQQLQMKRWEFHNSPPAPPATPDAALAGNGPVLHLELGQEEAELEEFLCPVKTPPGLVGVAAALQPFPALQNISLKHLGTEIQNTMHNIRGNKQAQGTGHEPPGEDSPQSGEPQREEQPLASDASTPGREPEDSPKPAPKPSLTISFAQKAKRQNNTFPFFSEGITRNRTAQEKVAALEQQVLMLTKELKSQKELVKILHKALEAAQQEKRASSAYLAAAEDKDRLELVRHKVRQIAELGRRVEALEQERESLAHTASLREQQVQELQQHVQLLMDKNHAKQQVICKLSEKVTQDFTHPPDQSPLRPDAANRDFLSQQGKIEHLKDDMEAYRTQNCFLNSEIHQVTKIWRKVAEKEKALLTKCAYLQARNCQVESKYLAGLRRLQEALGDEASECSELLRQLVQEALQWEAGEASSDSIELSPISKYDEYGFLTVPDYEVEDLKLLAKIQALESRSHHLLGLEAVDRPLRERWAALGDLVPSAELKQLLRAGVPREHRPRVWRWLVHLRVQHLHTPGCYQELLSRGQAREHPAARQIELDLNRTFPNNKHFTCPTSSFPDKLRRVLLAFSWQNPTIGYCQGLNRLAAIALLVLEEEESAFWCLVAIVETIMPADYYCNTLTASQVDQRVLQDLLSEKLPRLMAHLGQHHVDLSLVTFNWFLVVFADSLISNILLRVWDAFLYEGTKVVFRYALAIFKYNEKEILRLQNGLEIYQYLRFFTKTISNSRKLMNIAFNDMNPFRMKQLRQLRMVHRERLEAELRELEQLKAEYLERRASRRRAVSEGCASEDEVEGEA
Chain of UniProt P62072 (P62072 whole entry, looked up): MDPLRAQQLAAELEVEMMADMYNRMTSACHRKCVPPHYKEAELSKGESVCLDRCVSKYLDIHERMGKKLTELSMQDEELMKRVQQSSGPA
Chain of UniProt Q13586 (Q13586 whole entry, looked up): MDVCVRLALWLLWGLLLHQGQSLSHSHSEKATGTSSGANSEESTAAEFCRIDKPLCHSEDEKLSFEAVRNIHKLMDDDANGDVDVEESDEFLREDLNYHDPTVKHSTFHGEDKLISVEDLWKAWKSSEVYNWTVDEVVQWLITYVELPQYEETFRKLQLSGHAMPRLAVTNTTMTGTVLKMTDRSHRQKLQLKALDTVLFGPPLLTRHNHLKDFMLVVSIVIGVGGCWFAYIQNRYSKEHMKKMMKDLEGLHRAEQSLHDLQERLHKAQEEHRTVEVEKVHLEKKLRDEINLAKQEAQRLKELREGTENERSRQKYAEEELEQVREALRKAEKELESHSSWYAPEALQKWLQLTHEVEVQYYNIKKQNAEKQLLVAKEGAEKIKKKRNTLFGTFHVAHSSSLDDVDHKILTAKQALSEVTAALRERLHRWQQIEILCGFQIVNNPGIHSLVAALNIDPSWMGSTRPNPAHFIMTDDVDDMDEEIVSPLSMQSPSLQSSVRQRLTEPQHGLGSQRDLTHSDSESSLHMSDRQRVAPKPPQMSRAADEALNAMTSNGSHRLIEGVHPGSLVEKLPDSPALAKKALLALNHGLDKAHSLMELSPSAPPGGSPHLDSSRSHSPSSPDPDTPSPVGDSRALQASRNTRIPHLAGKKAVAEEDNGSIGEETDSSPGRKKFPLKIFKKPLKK
Chain of UniProt P55061 (P55061 whole entry, looked up): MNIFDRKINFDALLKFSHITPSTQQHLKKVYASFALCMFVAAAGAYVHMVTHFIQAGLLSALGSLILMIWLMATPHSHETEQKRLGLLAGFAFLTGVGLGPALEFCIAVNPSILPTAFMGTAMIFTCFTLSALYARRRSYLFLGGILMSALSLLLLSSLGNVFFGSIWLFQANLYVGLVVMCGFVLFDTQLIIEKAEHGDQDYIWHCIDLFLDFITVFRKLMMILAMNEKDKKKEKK
Chain of UniProt Q92797 (Q92797 whole entry, looked up): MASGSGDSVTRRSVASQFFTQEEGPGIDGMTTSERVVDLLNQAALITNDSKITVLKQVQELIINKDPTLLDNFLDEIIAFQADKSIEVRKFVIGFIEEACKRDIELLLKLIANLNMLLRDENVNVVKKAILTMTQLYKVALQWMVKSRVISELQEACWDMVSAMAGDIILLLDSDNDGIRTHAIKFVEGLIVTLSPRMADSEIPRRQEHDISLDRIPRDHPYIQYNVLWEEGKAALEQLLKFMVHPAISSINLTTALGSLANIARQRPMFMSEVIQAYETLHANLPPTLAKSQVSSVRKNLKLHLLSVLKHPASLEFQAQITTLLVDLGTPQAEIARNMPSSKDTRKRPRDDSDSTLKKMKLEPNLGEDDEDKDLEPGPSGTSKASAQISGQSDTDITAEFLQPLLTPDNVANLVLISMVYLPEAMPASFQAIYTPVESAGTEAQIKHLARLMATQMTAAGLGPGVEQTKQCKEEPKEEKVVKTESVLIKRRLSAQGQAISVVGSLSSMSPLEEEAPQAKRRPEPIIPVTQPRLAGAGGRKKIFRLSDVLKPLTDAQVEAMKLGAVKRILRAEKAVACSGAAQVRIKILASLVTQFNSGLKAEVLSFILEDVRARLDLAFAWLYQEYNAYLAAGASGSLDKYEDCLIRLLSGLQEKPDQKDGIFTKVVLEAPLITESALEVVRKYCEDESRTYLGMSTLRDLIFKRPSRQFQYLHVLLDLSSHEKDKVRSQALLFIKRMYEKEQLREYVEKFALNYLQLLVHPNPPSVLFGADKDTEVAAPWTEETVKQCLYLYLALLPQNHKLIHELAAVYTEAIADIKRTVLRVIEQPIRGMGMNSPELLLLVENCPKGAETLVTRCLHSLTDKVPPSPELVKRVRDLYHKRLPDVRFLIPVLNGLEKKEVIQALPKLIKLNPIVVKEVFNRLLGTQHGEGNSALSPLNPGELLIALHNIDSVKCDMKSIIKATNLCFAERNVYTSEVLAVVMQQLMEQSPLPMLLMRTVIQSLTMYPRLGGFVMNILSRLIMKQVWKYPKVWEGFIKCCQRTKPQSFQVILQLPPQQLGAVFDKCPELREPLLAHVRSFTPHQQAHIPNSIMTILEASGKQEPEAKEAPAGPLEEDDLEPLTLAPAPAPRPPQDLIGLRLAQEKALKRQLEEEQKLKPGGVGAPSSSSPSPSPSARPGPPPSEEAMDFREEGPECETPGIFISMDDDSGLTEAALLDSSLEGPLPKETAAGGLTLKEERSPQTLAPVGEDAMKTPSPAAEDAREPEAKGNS
Chain of UniProt Q9NZ01 (Q9NZ01 whole entry, looked up): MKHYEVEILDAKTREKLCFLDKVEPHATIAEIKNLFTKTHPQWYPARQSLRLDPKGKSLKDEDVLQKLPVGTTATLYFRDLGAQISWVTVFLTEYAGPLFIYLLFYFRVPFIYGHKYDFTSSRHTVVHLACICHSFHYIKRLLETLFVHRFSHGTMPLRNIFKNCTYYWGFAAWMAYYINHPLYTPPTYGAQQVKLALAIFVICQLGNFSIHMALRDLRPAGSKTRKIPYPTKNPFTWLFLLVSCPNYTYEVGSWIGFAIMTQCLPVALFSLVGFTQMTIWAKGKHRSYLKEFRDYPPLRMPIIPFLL
Chain of UniProt P08240 (P08240 whole entry, looked up): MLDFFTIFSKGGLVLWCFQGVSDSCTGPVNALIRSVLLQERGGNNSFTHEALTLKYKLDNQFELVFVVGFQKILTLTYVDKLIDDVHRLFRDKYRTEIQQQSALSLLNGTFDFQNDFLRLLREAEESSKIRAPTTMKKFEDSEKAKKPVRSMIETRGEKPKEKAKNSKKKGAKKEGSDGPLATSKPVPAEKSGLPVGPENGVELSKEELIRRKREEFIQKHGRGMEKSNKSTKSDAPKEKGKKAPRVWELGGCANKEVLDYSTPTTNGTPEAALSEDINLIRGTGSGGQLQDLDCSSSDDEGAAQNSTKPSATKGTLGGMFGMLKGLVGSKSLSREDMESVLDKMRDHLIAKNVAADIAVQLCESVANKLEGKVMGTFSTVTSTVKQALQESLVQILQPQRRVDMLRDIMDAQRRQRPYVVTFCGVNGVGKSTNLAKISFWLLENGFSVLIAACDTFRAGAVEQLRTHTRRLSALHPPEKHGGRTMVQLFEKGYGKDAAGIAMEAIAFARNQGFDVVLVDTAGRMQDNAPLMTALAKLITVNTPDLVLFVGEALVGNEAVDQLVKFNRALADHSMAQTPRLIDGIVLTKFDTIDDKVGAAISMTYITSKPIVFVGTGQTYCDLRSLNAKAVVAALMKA
Chain of UniProt P30626 (P30626 whole entry, looked up): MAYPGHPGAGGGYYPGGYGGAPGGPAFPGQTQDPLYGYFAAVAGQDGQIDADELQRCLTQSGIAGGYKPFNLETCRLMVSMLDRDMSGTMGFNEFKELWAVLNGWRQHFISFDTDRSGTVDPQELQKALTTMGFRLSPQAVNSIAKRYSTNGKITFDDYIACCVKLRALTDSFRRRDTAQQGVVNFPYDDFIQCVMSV

Compound in this experiment: c1cn2cc(-c3ccc4cn[nH]c4c3)nc(Nc3ccc(N4CCOCC4)cc3)c2n1 [entospletinib]
Kind of experiment: log2 fold change, soluble protein after heating vs DMSO (PISA); higher = thermal stabilisation; K562 cells, 10 uM, 30 min; active = over 0.2 and 3.5 SD of the protein, either way, in both replicates (recomputed). In outline:
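Aliquots of K562 cells (2×10^6 cells/mL) treated with 10 μM compound for 30 min were heated for 3 min over 48°C-58°C. After pooling and extraction in PBS with 0.5% NP-40 at 4°C, soluble protein from a 21,000xg, 90 min spin was quantified by TMTpro 16plex LC-MS/MS with channel sums equalised. Thermal stability is expressed against control samples, from duplicates, as a log2 fold change.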
On to SLC29A3 (UniProt Q9BZD2), for which the log2 fold change was 0.023 (inactive).

As for TECR (UniProt Q9NZ01), the log2 fold change is -0.018 (inactive).

For the target TBC1D24 (UniProt Q9ULP9), the log2 fold change was 0.004 (inactive).

With TBC1D2 (UniProt Q9BYX2), the log2 fold change is -0.015 (inactive).

For the target TARBP1 (UniProt Q13395), the log2 fold change was 0.043 (inactive).

SYMPK (UniProt Q92797): the log2 fold change was -0.015 (inactive).

For STK25 (UniProt O00506), the log2 fold change was -0.104 (inactive).

Consider SMG1 (UniProt Q96Q15), for which the log2 fold change is -0.004 (inactive).

On to SRPRA (UniProt P08240), for which the log2 fold change was -0.052 (inactive).

As for SSR3 isoform 2 (UniProt Q9UNL2), the log2 fold change was -0.012 (inactive).

For the target TFAM (UniProt Q00059), the log2 fold change is 0.08 (inactive).

As to STIM1 (UniProt Q13586), the log2 fold change is 0.003 (inactive).

STEAP3 isoform 2 (UniProt Q658P3): the log2 fold change was -0.038 (inactive).

Consider SLC38A9 (UniProt Q8NBW4), for which the log2 fold change is 0.019 (inactive).

Consider SPART (UniProt Q8N0X7), for which the log2 fold change was -0.005 (inactive).

Consider TM9SF2 (UniProt Q99805), for which the log2 fold change is 0.023 (inactive).

Consider TMBIM6 isoform 2 (UniProt P55061), for which the log2 fold change was -0.038 (inactive).

As to SLC38A2 (UniProt Q96QD8), the log2 fold change is -0.02 (inactive).

Regarding THRAP3 (UniProt Q9Y2W1), the log2 fold change was 0.09 (inactive).

As for SLC25A39 (UniProt Q9BZJ4), the log2 fold change was -0.045 (inactive).

Regarding SNX3 (UniProt O60493), the log2 fold change was 0.084 (inactive).

Regarding SRI (UniProt P30626), the log2 fold change was 0.019 (inactive).

Consider TBCD (UniProt Q9BTW9), for which the log2 fold change is -0.03 (inactive).

Consider SUCLG1 (UniProt P53597), for which the log2 fold change was -0.041 (inactive).

Take SMARCA4 (UniProt P51532): the log2 fold change was 0.097 (inactive).

Take SLC35B4 (UniProt Q969S0): the log2 fold change is 0.033 (inactive).

In the case of TIMM10 (UniProt P62072), the log2 fold change is 0.009 (inactive).

As to STRN (UniProt O43815), the log2 fold change was 0.03 (inactive).

As for SNUPN (UniProt O95149), the log2 fold change was 0.064 (inactive).

Take TBC1D23 (UniProt Q9NUY8): the log2 fold change was -0.045 (inactive).

For the target TERF2IP (UniProt Q9NYB0), the log2 fold change is -0.026 (inactive).

In the case of TAF9 (UniProt Q16594), the log2 fold change is -0.042 (inactive).

As for SSR4 (UniProt P51571), the log2 fold change was -0.021 (inactive).

As to SYF2 (UniProt O95926), the log2 fold change was 0.143 (inactive).

For SOAT1 (UniProt P35610), the log2 fold change was 0.079 (inactive).
